PKA kinase inh: blocks human protein kinase A activity; inhibition, % at 6 µM; P17612; PKA Kemptide phosphorylation, Kinase-Glo ATP luminescence; 0.1% of 65,000 active;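 active = inhibition above the screen-wide mean inhibition plus 3 SD, cut at about 21% in these data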
ROCK2 blocker: blocks human Rho kinase 2 activity | O75116 | 0.35% of 60,000 active | AID 604 | purified ROCK2, Kinase-Glo ATP depletion luminescence | inhibition, % at 6 µM;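 active = inhibition above the screen-wide mean inhibition plus 3 SD, cut at about 18% in these data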;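 also: plate controls were DMSO wells for no effect and Y-27632 control wells after no-enzyme background subtraction for full effect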
MMP13 inh: blocks human MMP13 activity; 0.07% of 65,000 active; P45452; inhibition, % at 4 µM; AID 570; MMP-13 fTHP FRET cleavage, Mca fluorescence;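 active = inhibition above the mean of compound-free control plate wells plus 3 SD, cut at about 14% in these data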;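 also: 0% = DMSO wells and 100% = wells with reference MMP-13 inhibitor after basal subtraction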
SK-BR-3 tox 24h: SK-BR-3 proliferation inhibitors; SK-BR-3 viability, CellTiter-Glo ATP luminescence, 24 h; hits give low values; viability, % at 10 µM; 0.47% of 41,000 active; AID 847;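 active = viability at or below the median of all test compounds minus 3 SD, in both replicates if run twice, cut at about 45% in these data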;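 also: 100% = median untreated cell wells and 0% = median positive control drug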
Hsp90 inh: displaces geldanamycin probe from tumor Hsp90. NCI-N417 lysate Hsp90, Cy3B-geldanamycin FP displacement. inhibition, % at 30 µM. 0.35% of 64,000 active. AID 429;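 active = inhibition above 50%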;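 also: 0% = tracer plus lysate wells and 100% = tracer alone without lysate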
mHtt clearance: compounds clearing mutant huntingtin protein. HeLa Exon1htt(103Q)mCFP, aggregate imaging; zero = plate's median compound well. inhibition, % at 1.5 µM. 0.42% of 47,000 active. AID 853;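 active = inhibition of aggregate fluorescence above about 70%, also judged a hit by eye on the cell image, limit read from the data, passing the limit was not always enough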;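 also: cells exposed to compound for three days before fixation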
Numbers without * were called inactive; x = no result shown. Most compounds without a hit are left out; they make up all but 0.97% or so of the library.

SMILES | PKA kinase inh | ROCK2 blocker | MMP13 inh | SK-BR-3 tox 24h | Hsp90 inh | mHtt clearance
CCOc1ccc(C(c2nnnn2Cc2ccccc2)N2CCN(C(=O)c3ccco3)CC2)cc1 (stereo unspecified) | 6 | 3 | 3 | 41* | -4 | 18
COc1cc(NCCCCN)c2ncccc2c1 | x | x | x | x | 27 | x
CC(=O)n1cc(/C=N/NC(=O)c2sc(C)nc2C)c2ccccc21 | x | x | x | x | x | 1
O=C(O)c1ccccc1C1=Nc2ccc(O)cc2Oc2cc(O)ccc21 | 5 | 2 | 3 | 99 | 61* | 19
S=c1[nH]nc(-c2ccc(Br)cc2)n1Cc1ccco1 | 7 | 6 | -15 | 81 | 1 | 72*
CN(C)c1nc(OCCNC(=O)COc2ccccc2Cl)nc(N(C)C)n1 | x | x | x | x | x | -10
Cc1cccc(NC(=O)Cn2nnc(-c3cccs3)n2)c1C | 4 | -4 | 5 | 102 | 54* | -15
CCOc1ccc2ccccc2c1CNCCN1CCOCC1 | 13 | -3 | 3 | 96 | -3 | 70*
CCSCCOC(=O)C1=C(C)NC(=O)NC1c1ccccc1 (stereo unspecified) | 2 | 4 | -1 | x | 88* | x
COc1ccc(N2CSC3=C(C#N)C(c4ccc(OC)c(OC)c4)CC(=O)N3C2)c(OC)c1 (stereo unspecified) | -1 | -3 | 4 | x | 77* | -10
Nc1ncnc2c1nc(Br)n2C1OC2COP(=O)(O)O[C@@H]2C1O (stereo partly specified) | x | x | x | x | -2 | x
CCc1ccccc1NC(=O)CSC1=C(C#N)C(c2ccc3c(c2)OCO3)C2=C(CCCC2=O)N1 (stereo unspecified) | -1 | 5 | -7 | 82 | -4 | 73*
Cc1occc1C(=O)NC(C)C(C)(C)C (stereo unspecified) | 5 | 6 | 3 | 105 | 80* | 19
CCSc1nnc2c(n1)OC(c1ccc(C(=O)O)cc1)N(C(C)=O)c1ccccc1-2 (stereo unspecified) | 10 | 4 | -12 | x | 89* | x
CC1=C(C#N)C(Nc2ccc(Cl)cn2)(C(F)(F)F)C(=O)N1 (stereo unspecified) | x | x | x | x | x | -15
Nc1ccc2ncccc2c1N | 3 | 13 | -1 | 88 | 101* | x
COc1ccc(CCN2CCC(Nc3nc4ccccc4n3Cc3ccc(F)cc3)CC2)cc1 | -12 | -13 | -4 | 24* | -1 | x
O=c1[nH]cnc2cc(Cl)ccc12 | 14 | 18* | -6 | 100 | -4 | -18
CCCCS(=O)(=O)/C=C\C1C2C=CC(C2)C1S(=O)(=O)CCCC (stereo unspecified) | -5 | -7 | 2 | x | -2 | 31
Cc1ccc2[nH]c(=O)c(CN(Cc3ccccc3Cl)C(=O)N3CCOCC3)cc2c1 | 7 | 6 | -6 | 62 | -4 | 23
Cc1ccc(C2c3sc(=O)[nH]c3SC3C(=O)NC(=O)C32)cc1 (stereo unspecified) | 5 | 3 | 10 | x | -4 | x
COc1ccc(-c2cnn(-c3ccccc3)c2N)cc1OC | 12 | 2 | 6 | x | -4 | x
CCOC(=O)c1ccc2nc(NC(NC(C)=O)(C(=O)OC)C(F)(F)F)sc2c1 (stereo unspecified) | 7 | 15 | -8 | 87 | -1 | x
COc1cc(NC(C)=O)c2ncccc2c1 | x | x | x | x | 2 | x
Cc1nc(N2CCC(C)CC2)c2c(C)c(C(=O)O)sc2n1 | 0 | 1 | -1 | x | -4 | 80*
SMILES | PKA kinase inh | ROCK2 blocker | MMP13 inh | SK-BR-3 tox 24h | Hsp90 inh | mHtt clearance
O=C(O)CC(c1ccccc1)c1ccccc1 | 6 | 2 | 0 | 104 | 1 | 86*
COC(=O)c1sc2cnccc2c1N | 17 | 42* | -194 | x | 0 | x
CCOC(=O)C1CCCn2c1nc1sc3c(c1c2=O)CCCC3 (stereo unspecified) | 6 | 4 | 2 | 99 | -5 | -9
Cc1oc2c(O)c(O)ccc2c(=O)c1-c1cnn(-c2ccccc2)c1 | x | x | x | 76 | x | x
S=C1NCCOCCOCCOCCOCCNC(=S)NCCOCCOCCOCCOCCN1 | x | x | x | x | x | 78*
CN1/C(=N\O)c2cccc3cccc1c23 | 10 | 37* | -3 | 101 | 15 | -7
CC(C)(C)C(=O)c1sc(Nc2ccccc2)nc1N | 14 | 27* | 6 | 77 | -2 | 36
COc1nc(N2CCCC2)nc(-n2cc(-c3ccccc3)nn2)n1 | -3 | -2 | -6 | x | 1 | x
O=C(Nc1ncc(Cc2ccccc2)s1)C1COc2ccccc2O1 (stereo unspecified) | x | x | x | x | x | -13
CCOC(=O)COc1ccc(S(=O)(=O)N2CCN(c3ccccc3F)CC2)cc1 | 4 | 8 | -3 | 99 | 0 | 82*

Bioassay records: PubChem BioAssay, several laboratories
